An excerpt weighted towards active compounds, which were near 10% of everything screened.
GLS inh – glutaminase GLS (human) inhibition. O94925. GLS enzymatic activity, qHTS titration. Potency, µM (series often up to 45.5 µM), actives largely listed as inhibitors. 410,000 tested, 0.21% active. AID 624170
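Assay buffer: 45 mM KH2PO4 pH 8.2, 0.02% Tween-20. hKGA acts on L-glutamine (1 mM solution added); product glutamate is reported by an oxidase/peroxidase Amplex Red coupling, with fluorescence taken at baseline and 30 min.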
HP1b binding inh – blocks HP1-beta chromodomain binding to methylated histone tails. Potency, µM (doses to about 114 µM), usual class: inhibitors. AID 540317. P83916. 390,000 tested, 0.56% active. AlphaScreen HP1-beta / biotin-H3K9me3 peptide binding; note: nearly all actives have a fitted effect of over 70% in size
Target sequence (P83916 whole entry, looked up): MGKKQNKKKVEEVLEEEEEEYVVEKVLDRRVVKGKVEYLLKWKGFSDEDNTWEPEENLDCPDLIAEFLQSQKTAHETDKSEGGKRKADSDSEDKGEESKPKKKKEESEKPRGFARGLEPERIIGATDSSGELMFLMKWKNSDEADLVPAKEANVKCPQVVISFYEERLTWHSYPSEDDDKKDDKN
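Compound inhibition of the preformed complex between 50 nM HP1-beta and 50 nM biotinylated H3K9me3 peptide was read by AlphaScreen. Buffer was PBS pH 7.4 with 0.01% Tween-20. Incubations ran 30 min at room temperature, with 10 ug/mL donor/acceptor beads.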
G9a block – inhibitors of human histone lysine methyltransferase G9a; Q96KQ7; G9a H3K9 monomethylation, AlphaScreen, 2 h; Potency, µM (titrated, usually from 102 µM), usual class: inhibitors; 350,000 tested, 8.8% active; note: nearly all actives have a fitted effect of over 75% in size
Target sequence (Q96KQ7 913-1193 limits assumed): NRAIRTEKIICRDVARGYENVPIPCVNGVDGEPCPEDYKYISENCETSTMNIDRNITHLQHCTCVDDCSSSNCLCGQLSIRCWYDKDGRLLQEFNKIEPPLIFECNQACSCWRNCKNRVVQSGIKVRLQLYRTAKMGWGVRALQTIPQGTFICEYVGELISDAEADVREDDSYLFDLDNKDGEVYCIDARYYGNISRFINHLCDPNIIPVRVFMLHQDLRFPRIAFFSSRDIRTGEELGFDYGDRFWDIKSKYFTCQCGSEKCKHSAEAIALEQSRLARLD
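Methyltransferase reactions run at room temperature for 2 h (20 nM enzyme, 500 nM biotin-H3K9 peptide, 20 uM SAM) after a 15 min compound preincubation; product detected by AlphaScreen beads and anti-H3K9me1 antibody.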
JMJD2A Tudor inh – blocks the human JMJD2A Tudor domain. O75164. AlphaScreen JMJD2A-Tudor / H3K4me3 peptide binding. Potency, µM (highest dose often 114 µM), actives largely listed as inhibitors. 390,000 tested, 4.4% active; note: nearly all actives have a fitted effect of over 50% in size
BAZ2B block – blocks human BAZ2B. Q9UIF8. AlphaScreen BAZ2B-H3K14Ac peptide displacement. Potency, µM (highest dose often 114 µM), most hits filed as inhibitors. 360,000 tested, 4.4% active; note: nearly all actives have a fitted effect of over 60% in size
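Multi-concentration screen (max 110 uM) measuring displacement of acetylated histone H3 peptide from BAZ2B by AlphaScreen, using 50 nM protein, 50 nM peptide and 10 ug/mL streptavidin donor plus Ni-chelate acceptor beads.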
Each line names hits and unclear results; the compound was inactive in the other large screens; ! = a repeat was not active. Calls come from the whole dose curve; as a rule, active = well fitted curve in the direction sought with a large enough effect; inconclusive = small, poorly fitted or top-dose-only effect, or another doubt; inactive = no such curve, though single readings can be large; an effect the other way counts as inactive or inconclusive.

Cc1cc(C(=O)OCC(=O)NC2CCCC2)c2ccccc2n1	none
COc1ccc(Br)cc1-c1noc(-c2ccccc2)n1	none
COc1ccc(Cc2c(C3CCCCC3)nc3c(Cl)cc(C(F)(F)F)cn23)c(C)c1	none (no result: HP1b binding inh, G9a block, JMJD2A Tudor inh, BAZ2B block)
Cc1nc2nc(C)n(-c3ccccc3)c2s1	G9a block 13µM
CC(C)c1nc2sc3c(SCC(=O)NCc4ccco4)ncnc3c2c2c1CCC2	G9a block 44.7µM, JMJD2A Tudor inh 56.2µM, BAZ2B block 56.2µM
COc1cccc2sc(NN)nc12	GLS inh 14µM, HP1b binding inh inconclusive, G9a block 32µM, JMJD2A Tudor inh inconclusive (no result: BAZ2B block)
CCN1C[C@@H]2[C@@H]3C(=O)N(C)C(=O)[C@@H]3[C@](CC)(C1=O)N2C(=O)c1ccc(C(C)(C)C)cc1	none (no result: G9a block, BAZ2B block)
Cc1ccc(S(=O)(=O)NCC(=O)OCc2nnc(-c3ccccc3)o2)cc1	none
Cc1ccc2nc3sc(C(=O)Nc4c(C)[nH]c(=O)[nH]c4=O)c(N)c3cc2c1	G9a block 10µM
Oc1ccc(Cl)cc1CNCc1cccc2ccccc12	none
Cc1ccc(C)n1-c1ccc(C(=O)NN)cc1	GLS inh inconclusive, JMJD2A Tudor inh 50.1µM
Cc1cnc(CNC(=O)CC2C(=O)NCCN2Cc2ccccc2C(F)(F)F)cn1 (stereo not given)	G9a block 31.6µM
NS(=O)(=O)c1ccc(NC(=S)NNC(=O)c2ccc(Br)o2)cc1	G9a block 8.9µM
CC1CCCCN1C(=O)CSc1nnc(-c2ccco2)n1CC1CCCO1 (stereo not given)	G9a block 14µM
Cc1onc(-c2c(F)cccc2Cl)c1C(=O)ONC(=O)c1ccco1	G9a block 50µM, JMJD2A Tudor inh 40µM
Cc1ccccc1CCNC(=O)c1cc2cc(S(=O)(=O)N3CCCCC3)ccc2n1C	none
c1ccc(CNc2nc3ccccc3n2CCN2CCOCC2)nc1	JMJD2A Tudor inh 25µM, BAZ2B block 71µM
CCOc1ccc(NC(=O)C(NS(=O)(=O)c2ccc3c(c2)CCN3C(C)=O)C(C)C)cc1 (stereo not given)	none (no result: BAZ2B block)
C=C1CN(C(C(=O)OC)C(C)C)S(=O)(=O)c2ccc(F)cc21 (stereo not given)	none (no result: GLS inh, G9a block, BAZ2B block)
COc1ccc2nc(N=Nc3ccc(N(C)C)cc3)sc2c1	G9a block 22µM, JMJD2A Tudor inh inconclusive, BAZ2B block inconclusive
CC(=O)Nc1ccc(N=NN2CCOCC2)cc1	HP1b binding inh inconclusive, G9a block 8.91µM
CCOc1ccc(NC(C)c2cc(Cl)ccc2O)cc1 (stereo not given)	HP1b binding inh inconclusive, G9a block 40µM, JMJD2A Tudor inh inconclusive, BAZ2B block 35µM
COc1cc(O)c2c(c1)OC(c1ccc(O)cc1)CC2=O (stereo not given)	none
CO[C@H]1C[C@@H]2CC[C@@H](C)[C@@](O)(O2)C(=O)C(=O)N2CCCC[C@H]2C(=O)OC([C@H](C)C[C@@H]2CC[C@@H](O)[C@H](OC)C2)CC(=O)[C@H](C)/C=C(\C)[C@@H](O)[C@@H](OC)C(=O)[C@H](C)C[C@H](C)/C=C/C=C/C=C/1C (stereo not given in full)	G9a block 25.1µM! (no result: GLS inh, HP1b binding inh, JMJD2A Tudor inh, BAZ2B block)
Fc1cccc(/C=N/n2c(C3CCCCC3)n[nH]c2=S)c1	G9a block inconclusive
COc1cccc(NCc2ccc([N+](=O)[O-])s2)c1	HP1b binding inh inconclusive, G9a block 13µM, JMJD2A Tudor inh inconclusive, BAZ2B block inconclusive
O=C(O)c1cc(-c2ccccn2)n[nH]1	BAZ2B block 45µM (no result: GLS inh)
CC(Sc1cccc[n+]1[O-])C(=O)Nc1cc(Cl)c(Cl)cc1Cl (stereo not given)	none (no result: G9a block, BAZ2B block)
CO/N=C/c1ccc(N2CCN(C(=O)c3ccc(Cl)cc3Cl)CC2)c([N+](=O)[O-])c1	G9a block 20µM, JMJD2A Tudor inh inconclusive, BAZ2B block inconclusive
COCCNCC(=O)N1c2ccccc2Sc2ccccc21	G9a block inconclusive, JMJD2A Tudor inh inconclusive, BAZ2B block inconclusive
Cc1ccc(C(=O)CCS(=O)(=O)c2ccc(Br)cc2)cc1	none
CCC(C)NC(=O)C(=O)Nc1c2c(nn1-c1ccccc1)CS(=O)(=O)C2 (stereo not given)	G9a block inconclusive, JMJD2A Tudor inh 44.7µM, BAZ2B block inconclusive
CCOC(=O)C1CCCN(CC(=O)N2CCCc3c2c(=O)oc2ccc(OCc4ccccc4)cc32)C1 (stereo not given)	G9a block 22µM, JMJD2A Tudor inh 40µM
O=[N+]([O-])c1cccnc1SCc1ccccc1	HP1b binding inh 35µM, G9a block 45µM, JMJD2A Tudor inh 14µM, BAZ2B block 32µM
O=C(CNCC1CCCCC1)Nc1ccc(N2CCCCC2)cc1	G9a block 22µM, BAZ2B block 28µM (no result: GLS inh, HP1b binding inh, JMJD2A Tudor inh)
COc1ccc2c(CN3CCN(Cc4ccccc4)CC3)cc(=O)oc2c1	none (no result: HP1b binding inh, G9a block, JMJD2A Tudor inh, BAZ2B block)
Cc1cc(NC(=O)CSc2nnc(-c3ccco3)n2CC2CCCO2)no1 (stereo not given)	none
O=C(Nc1ccc2oc(-c3ccccc3)nc2c1)c1ccc2c(c1)OCCO2	G9a block inconclusive
O=C(CNC1CCCC1)Nc1ccc(N2CCCCCC2)cc1	GLS inh inconclusive, HP1b binding inh 40µM, G9a block 5.6µM, JMJD2A Tudor inh 2.8µM, BAZ2B block 22µM
Cc1nn(C(C)(C)C)c(OC(=O)c2c(F)cccc2F)c1Sc1ccccc1	none
S=c1[nH]nc(-c2ccncc2)n1/N=C/C=C/c1ccco1	GLS inh inconclusive, JMJD2A Tudor inh 8.9µM, BAZ2B block 50µM
S=c1[nH]nc(C2CCCCC2)n1/N=C/c1ccccc1Br	HP1b binding inh inconclusive, G9a block 7.08µM, JMJD2A Tudor inh 17.8µM
O=C(NC(c1ccc(-c2ccccc2)cc1)c1cnccn1)C1CCN(Cc2ccc3c(c2)OCO3)CC1 (stereo not given)	none (no result: HP1b binding inh, G9a block, JMJD2A Tudor inh, BAZ2B block)
COc1cccc(NC(=O)N(C)C[C@@H]2OCc3cnnn3CCCC(=O)N([C@H](C)CO)C[C@@H]2C)c1	none (no result: HP1b binding inh, G9a block, JMJD2A Tudor inh, BAZ2B block)
O=S(=O)(c1ccc(F)cc1)N1CCN(CC(O)COCc2cccs2)CC1 (stereo not given)	HP1b binding inh inconclusive, G9a block 32µM, JMJD2A Tudor inh 2.5µM
COc1ccc(C(=O)NCCCn2cccn2)cc1OC1CCN(C(C)=O)CC1	none (no result: G9a block)
CCOc1ccccc1-n1c(CN2CCN(C(=O)c3ccco3)CC2)nc2ccccc2c1=O	G9a block 14µM
Cc1nn(CCc2n[nH]c(=S)n2-c2ccc(F)cc2)c(C)c1[N+](=O)[O-]	G9a block 2.2µM, JMJD2A Tudor inh 18µM
CC(C)NC(=O)C1(C)CCCN1C(=O)c1cc(C#N)cs1 (stereo not given)	none (no result: HP1b binding inh, G9a block, JMJD2A Tudor inh, BAZ2B block)
CC(C)CC(=O)Nc1ccc(Oc2ccc(NC(=O)CC(C)C)cc2)cc1	none
COc1cc(-c2noc(C)c2C(=O)NCCCN2CCOCC2)cc(OC)c1OC	none (no result: G9a block, BAZ2B block)
Cc1c(N=N/C(C(=O)Nc2ccccc2)=C(/O)c2ccccc2)c(=O)n(-c2ccccc2)n1C	G9a block 14µM, JMJD2A Tudor inh inconclusive, BAZ2B block 8.9µM
COc1cccc(NC(=O)CSc2nn3c(=O)c(C)nnc3s2)c1	JMJD2A Tudor inh inconclusive
COc1ccc(-n2ccnc2SCC(=O)c2c(N)n(C3CC3)c(=O)[nH]c2=O)cc1	none (no result: HP1b binding inh, G9a block, JMJD2A Tudor inh, BAZ2B block)
COc1ccc(CCNC(=O)/C=C/c2ccco2)cc1OC	G9a block 14µM
